Source: article doi:10.1101/2025.02.07.636106

Legend:
[1] = biological target: AP-1 complex subunit sigma-1A (UniProt P61966); assay: cross-linking mass spectrometry
[2] = biological target: AP-1 complex subunit mu-1 (UniProt Q9BXS5); assay: co-fractionation; cross-linking mass spectrometry
[3] = biological target: Elongation factor 1-alpha 1 (UniProt P68104); assay: cross-linking mass spectrometry
Histone deacetylase 2 = Histone deacetylase 2 (UniProt Q92769); assay: cross-link between two proteins; cross-linking mass spectrometry
Peregrin = Peregrin (UniProt P55201); assay: as above
Abl interactor 1 = Abl interactor 1 (UniProt Q8IZP0); assay: co-fractionation; cross-linking mass spectrometry
[4] = biological target: Dolichyl-diphosphooligosaccharide--protein glycosyltransferase subunit DAD1 (UniProt P61803); assay: co-fractionation; cross-linking mass spectrometry
[5] = biological target: 26S proteasome non-ATPase regulatory subunit 7 (UniProt P51665); assay: cross-link between two proteins; cross-linking mass spectrometry
[6] = biological target: 26S proteasome regulatory subunit 10B (UniProt P62333); assay: as above
[7] = biological target: Activity-dependent neuroprotector homeobox protein (UniProt Q9H2P0); assay: as above
[8] = biological target: B-cell receptor-associated protein 29 (UniProt Q9UHQ4); assay: as above
[9] = biological target: BTB/POZ domain-containing protein 7 (UniProt Q9P203); assay: as above
[10] = biological target: Cytochrome b-c1 complex subunit Rieske, mitochondrial (UniProt P47985); assay: as above
Elongin-A = Elongin-A (UniProt Q14241); assay: as above
[11] = biological target: Endoplasmic reticulum chaperone BiP (UniProt P11021); assay: as above
Histone H2B type 1-M = Histone H2B type 1-M (UniProt Q99879); assay: as above
Histone deacetylase 1 [12] = biological target: Histone deacetylase 1 (UniProt Q13547); assay: as above
[13] = biological target: Histone-lysine N-methyltransferase 2A (UniProt Q03164); assay: as above
[14] = biological target: Histone-lysine N-methyltransferase, H3 lysine-36 specific (UniProt Q96L73); assay: as above
[15] = biological target: Keratin, type I cytoskeletal 10 (UniProt P13645); assay: as above
[16] = biological target: KxDL motif-containing protein 1 (UniProt Q9BQD3); assay: as above
[17] = biological target: Lymphatic vessel endothelial hyaluronic acid receptor 1 (UniProt Q9Y5Y7); assay: as above
[18] = biological target: Melanoma inhibitory activity protein 2 (UniProt Q96PC5); assay: as above
Zinc finger protein DPF3 = Zinc finger protein DPF3 (UniProt Q92784); assay: as above
[19] = biological target: Metastasis-associated protein MTA3 (UniProt Q9BTC8); assay: as above
[20] = biological target: Methyl-CpG-binding domain protein 2 (UniProt Q9UBB5); assay: as above
Protein DOP1B = Protein DOP1B (UniProt Q9Y3R5); assay: as above
[21] = biological target: Transcriptional repressor p66-alpha (UniProt Q86YP4); assay: as above
[22] = biological target: Transcriptional repressor p66-beta (UniProt Q8WXI9); assay: as above
[23] = biological target: Tyrosine-protein phosphatase non-receptor type 14 (UniProt Q15678); assay: as above
Histone deacetylase 1 [24] = biological target: Histone deacetylase 1 (UniProt Q13547); assay: cross-link between two proteins; affinity purification or IP with mass spectrometry; cross-linking mass spectrometry
[25] = biological target: Paired amphipathic helix protein Sin3a (UniProt Q96ST3); assay: cross-link between two proteins; cross-linking mass spectrometry
[26] = biological target: Pre-mRNA-splicing factor CWC25 homolog (UniProt Q9NXE8); assay: as above
[27] = biological target: Guanine nucleotide-binding protein G(i) subunit alpha-3 (UniProt P08754); assay: co-fractionation; co-fractionation; cross-linking mass spectrometry
[28] = biological target: Heat shock-related 70 kDa protein 2 (UniProt P54652); assay: as above
Tubulin alpha-3E chain = Tubulin alpha-3E chain (UniProt Q6PEY2); assay: as above
AP-2 complex subunit mu = AP-2 complex subunit mu (UniProt Q96CW1); assay: cross-link between two proteins; co-fractionation; cross-linking mass spectrometry
[29] = biological target: Proteasome subunit alpha type-5 (UniProt P28066); assay: as above
[30] = biological target: Proteasome subunit beta type-4 (UniProt P28070); assay: as above
[31] = biological target: Proteasome subunit beta type-7 (UniProt Q99436); assay: as above
[32] = biological target: Dolichyl-diphosphooligosaccharide--protein glycosyltransferase 48 kDa subunit (UniProt P39656); assay: cross-link between two proteins; affinity purification or IP with mass spectrometry; cross-linking mass spectrometry

Chain of Heat shock protein HSP 90-beta, P08238 (P08238 whole entry): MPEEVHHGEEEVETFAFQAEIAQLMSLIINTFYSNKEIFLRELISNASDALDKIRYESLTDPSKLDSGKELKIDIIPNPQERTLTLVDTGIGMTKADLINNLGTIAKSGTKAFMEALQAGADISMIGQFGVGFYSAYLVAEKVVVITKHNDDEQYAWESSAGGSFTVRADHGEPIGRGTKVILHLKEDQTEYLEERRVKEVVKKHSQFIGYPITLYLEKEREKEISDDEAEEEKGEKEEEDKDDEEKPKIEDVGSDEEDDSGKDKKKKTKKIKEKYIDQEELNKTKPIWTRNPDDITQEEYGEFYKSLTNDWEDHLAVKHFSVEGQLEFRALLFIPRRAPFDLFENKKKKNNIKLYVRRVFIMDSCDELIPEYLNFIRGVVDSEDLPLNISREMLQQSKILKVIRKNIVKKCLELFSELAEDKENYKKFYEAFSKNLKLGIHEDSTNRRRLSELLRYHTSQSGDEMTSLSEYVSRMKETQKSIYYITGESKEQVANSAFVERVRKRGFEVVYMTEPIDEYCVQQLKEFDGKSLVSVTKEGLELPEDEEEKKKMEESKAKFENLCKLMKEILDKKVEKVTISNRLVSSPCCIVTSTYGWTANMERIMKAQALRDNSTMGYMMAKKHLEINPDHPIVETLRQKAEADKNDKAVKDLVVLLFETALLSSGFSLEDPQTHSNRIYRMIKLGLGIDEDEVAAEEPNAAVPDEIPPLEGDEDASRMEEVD
Chain of Dolichyl-diphosphooligosaccharide--protein glycosyltransferase subunit DAD1 (P61803 whole entry): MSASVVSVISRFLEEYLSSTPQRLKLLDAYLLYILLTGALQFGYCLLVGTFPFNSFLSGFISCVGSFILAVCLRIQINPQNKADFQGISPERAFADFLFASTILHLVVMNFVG
Chain of AP-1 complex subunit mu-1 (Q9BXS5 whole entry, one chain of several): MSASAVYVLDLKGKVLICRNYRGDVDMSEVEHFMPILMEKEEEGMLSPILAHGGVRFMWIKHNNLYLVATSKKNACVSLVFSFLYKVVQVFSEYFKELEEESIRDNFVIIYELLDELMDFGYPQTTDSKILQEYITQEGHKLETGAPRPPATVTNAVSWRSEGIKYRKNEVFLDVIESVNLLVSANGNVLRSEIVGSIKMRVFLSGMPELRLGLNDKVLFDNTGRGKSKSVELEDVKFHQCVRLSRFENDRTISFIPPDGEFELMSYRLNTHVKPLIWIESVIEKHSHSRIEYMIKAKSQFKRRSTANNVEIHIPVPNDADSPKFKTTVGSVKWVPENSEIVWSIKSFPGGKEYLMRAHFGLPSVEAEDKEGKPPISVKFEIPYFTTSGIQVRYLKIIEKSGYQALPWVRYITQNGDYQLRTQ
Chain of Histone deacetylase 1 (Q13547 whole entry): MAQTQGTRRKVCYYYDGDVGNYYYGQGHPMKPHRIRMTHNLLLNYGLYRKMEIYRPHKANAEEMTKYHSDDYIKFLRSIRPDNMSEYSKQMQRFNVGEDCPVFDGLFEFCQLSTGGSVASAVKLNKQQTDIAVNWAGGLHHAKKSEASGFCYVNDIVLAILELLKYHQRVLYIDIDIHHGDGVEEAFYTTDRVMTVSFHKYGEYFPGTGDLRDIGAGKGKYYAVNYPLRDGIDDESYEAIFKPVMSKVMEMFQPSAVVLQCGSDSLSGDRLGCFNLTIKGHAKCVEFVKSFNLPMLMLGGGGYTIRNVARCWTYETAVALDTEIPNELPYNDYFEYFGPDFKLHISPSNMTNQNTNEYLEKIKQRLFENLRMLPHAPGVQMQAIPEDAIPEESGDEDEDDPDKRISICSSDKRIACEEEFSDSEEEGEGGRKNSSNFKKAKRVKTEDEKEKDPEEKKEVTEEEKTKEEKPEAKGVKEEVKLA
Chain of Proteasome subunit beta type-7 (Q99436 whole entry): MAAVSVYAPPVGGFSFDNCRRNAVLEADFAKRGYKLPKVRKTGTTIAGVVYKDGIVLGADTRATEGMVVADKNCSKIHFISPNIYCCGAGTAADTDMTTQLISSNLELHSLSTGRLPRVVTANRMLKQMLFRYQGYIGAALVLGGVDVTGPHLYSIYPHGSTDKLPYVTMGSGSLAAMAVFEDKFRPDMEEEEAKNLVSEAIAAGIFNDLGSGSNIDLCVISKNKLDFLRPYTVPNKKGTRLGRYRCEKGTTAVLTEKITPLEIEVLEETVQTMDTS
Chain of Histone deacetylase 2 (Q92769 whole entry): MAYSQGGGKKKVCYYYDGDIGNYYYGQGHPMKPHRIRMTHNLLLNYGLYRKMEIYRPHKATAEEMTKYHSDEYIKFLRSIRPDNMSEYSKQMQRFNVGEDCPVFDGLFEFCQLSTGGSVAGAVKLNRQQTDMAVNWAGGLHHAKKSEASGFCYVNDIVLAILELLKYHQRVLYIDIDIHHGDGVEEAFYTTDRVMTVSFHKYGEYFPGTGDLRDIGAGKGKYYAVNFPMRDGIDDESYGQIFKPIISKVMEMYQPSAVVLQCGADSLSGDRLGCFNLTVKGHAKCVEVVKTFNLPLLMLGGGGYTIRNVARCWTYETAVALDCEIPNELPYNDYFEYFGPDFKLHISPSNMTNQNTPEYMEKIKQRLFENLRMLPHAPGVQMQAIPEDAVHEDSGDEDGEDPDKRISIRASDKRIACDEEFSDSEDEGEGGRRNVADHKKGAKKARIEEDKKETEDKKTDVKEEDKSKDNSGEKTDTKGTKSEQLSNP
Chain of Endoplasmic reticulum chaperone BiP (P11021 whole entry): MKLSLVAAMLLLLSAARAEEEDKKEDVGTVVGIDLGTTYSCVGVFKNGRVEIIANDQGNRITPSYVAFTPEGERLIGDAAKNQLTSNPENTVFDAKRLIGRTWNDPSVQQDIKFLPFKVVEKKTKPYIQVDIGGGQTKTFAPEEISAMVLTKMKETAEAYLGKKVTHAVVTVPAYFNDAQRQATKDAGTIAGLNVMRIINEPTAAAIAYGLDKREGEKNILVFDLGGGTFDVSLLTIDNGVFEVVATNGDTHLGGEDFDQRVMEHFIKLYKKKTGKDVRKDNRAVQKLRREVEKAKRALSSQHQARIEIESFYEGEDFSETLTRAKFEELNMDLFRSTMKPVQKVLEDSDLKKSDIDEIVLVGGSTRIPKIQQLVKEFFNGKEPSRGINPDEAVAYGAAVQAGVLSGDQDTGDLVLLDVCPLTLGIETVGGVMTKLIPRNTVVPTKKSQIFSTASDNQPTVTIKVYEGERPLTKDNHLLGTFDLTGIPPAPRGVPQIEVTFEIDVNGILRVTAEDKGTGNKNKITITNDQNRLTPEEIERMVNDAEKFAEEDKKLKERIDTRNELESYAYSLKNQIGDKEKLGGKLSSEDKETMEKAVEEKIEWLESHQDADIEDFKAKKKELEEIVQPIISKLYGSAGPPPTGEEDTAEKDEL
Chain of Methyl-CpG-binding domain protein 2 (Q9UBB5 whole entry, the tested form may be a part): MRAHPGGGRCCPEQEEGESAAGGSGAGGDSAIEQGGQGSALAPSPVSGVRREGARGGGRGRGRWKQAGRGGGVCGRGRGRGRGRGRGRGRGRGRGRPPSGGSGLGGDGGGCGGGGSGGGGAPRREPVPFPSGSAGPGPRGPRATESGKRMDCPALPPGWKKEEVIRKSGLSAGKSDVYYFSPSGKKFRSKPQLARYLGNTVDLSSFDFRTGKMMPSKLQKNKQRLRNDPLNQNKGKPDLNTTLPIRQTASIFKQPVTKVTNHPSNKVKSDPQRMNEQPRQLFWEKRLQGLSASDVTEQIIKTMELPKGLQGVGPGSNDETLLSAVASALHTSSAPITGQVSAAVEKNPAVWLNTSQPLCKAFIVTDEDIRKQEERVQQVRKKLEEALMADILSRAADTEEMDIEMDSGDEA
Chain of BTB/POZ domain-containing protein 7 (Q9P203 whole entry, the tested form may be a part): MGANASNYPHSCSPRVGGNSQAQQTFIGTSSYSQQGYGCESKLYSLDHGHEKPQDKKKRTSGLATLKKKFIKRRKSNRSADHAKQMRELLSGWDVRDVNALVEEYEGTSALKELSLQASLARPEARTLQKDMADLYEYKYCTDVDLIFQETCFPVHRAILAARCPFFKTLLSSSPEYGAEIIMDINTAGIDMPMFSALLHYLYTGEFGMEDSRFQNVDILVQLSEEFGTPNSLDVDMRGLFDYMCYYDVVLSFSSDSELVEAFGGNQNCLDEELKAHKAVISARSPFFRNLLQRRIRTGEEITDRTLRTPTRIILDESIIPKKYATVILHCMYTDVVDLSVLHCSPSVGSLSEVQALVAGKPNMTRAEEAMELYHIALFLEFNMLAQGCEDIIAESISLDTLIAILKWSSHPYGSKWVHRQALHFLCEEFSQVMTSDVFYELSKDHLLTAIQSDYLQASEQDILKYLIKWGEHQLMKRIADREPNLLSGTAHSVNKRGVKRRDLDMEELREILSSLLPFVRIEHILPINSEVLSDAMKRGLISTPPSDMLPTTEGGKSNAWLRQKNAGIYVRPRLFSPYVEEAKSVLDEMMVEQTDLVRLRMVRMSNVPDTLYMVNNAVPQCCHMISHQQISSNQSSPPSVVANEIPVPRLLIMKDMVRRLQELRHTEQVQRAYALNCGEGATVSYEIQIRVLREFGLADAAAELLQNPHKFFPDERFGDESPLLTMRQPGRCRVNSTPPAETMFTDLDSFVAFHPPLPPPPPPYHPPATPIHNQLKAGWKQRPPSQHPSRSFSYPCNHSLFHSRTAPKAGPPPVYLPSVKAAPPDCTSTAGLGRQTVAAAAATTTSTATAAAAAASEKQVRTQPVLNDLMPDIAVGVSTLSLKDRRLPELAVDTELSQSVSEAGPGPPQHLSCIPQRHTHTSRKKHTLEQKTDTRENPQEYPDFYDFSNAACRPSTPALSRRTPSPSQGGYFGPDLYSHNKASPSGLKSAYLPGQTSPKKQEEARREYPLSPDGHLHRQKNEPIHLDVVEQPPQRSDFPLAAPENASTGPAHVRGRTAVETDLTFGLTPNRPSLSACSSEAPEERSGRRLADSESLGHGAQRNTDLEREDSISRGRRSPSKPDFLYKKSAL
Chain of Proteasome subunit beta type-4 (P28070 whole entry): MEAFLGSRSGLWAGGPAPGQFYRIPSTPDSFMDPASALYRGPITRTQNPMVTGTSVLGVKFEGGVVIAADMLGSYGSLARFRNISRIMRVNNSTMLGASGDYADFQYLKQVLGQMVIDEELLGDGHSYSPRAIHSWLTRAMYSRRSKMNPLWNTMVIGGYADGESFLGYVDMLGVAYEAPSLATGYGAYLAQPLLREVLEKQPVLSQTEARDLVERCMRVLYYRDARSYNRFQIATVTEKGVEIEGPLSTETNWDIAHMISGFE

AP-1 complex subunit gamma-1, O43747
listed as a hit [1]: yes | listed as a hit [2]: yes

Heat shock protein HSP 90-beta, P08238
listed as a hit [3]: yes | listed as a hit (Histone deacetylase 2): yes | listed as a hit (Peregrin): yes

AP-1 complex subunit sigma-1A, P61966
listed as a hit [2]: yes

Cytoplasmic FMR1-interacting protein 1, Q7L576
listed as a hit (Abl interactor 1): yes

Dolichyl-diphosphooligosaccharide--protein glycosyltransferase subunit 2, P04844
listed as a hit [4]: yes

Dolichyl-diphosphooligosaccharide--protein glycosyltransferase subunit 1, P04843
listed as a hit [4]: yes

26S proteasome non-ATPase regulatory subunit 12, O00232
listed as a hit [5]: yes

Proteasome subunit alpha type-3, P25788
listed as a hit [6]: yes

ATP-dependent chromatin remodeler CHD4, Q14839
listed as a hit [7]: yes

Leucine-rich repeat-containing protein 59, Q96AG4
listed as a hit [8]: yes

Secretory carrier-associated membrane protein 3, O14828
listed as a hit [9]: yes

Putative cytochrome b-c1 complex subunit Rieske-like protein 1, P0C7P4
listed as a hit [10]: yes

ATP synthase peripheral stalk subunit OSCP, mitochondrial, P48047
listed as a hit (Elongin-A): yes

DNA/RNA-binding protein KIN17, O60870
listed as a hit [11]: yes

ADP/ATP translocase 3, P12236
listed as a hit (Histone H2B type 1-M): yes

Collagen alpha-5(IV) chain, P29400
listed as a hit (Histone deacetylase 1 [12]): yes

Prohibitin 1, P35232
listed as a hit [13]: yes

Protein-L-isoaspartate(D-aspartate) O-methyltransferase, P22061
listed as a hit [14]: yes

Keratin, type II cytoskeletal 1, P04264
listed as a hit [15]: yes

Biogenesis of lysosome-related organelles complex 1 subunit 1, P78537
listed as a hit [16]: yes

B-cell receptor-associated protein 31, P51572
listed as a hit [17]: yes

Syntaxin-7, O15400
listed as a hit [18]: yes | listed as a hit (Zinc finger protein DPF3): yes

Metastasis-associated protein MTA1, Q13330
listed as a hit [19]: yes | listed as a hit [20]: yes | listed as a hit (Protein DOP1B): yes | listed as a hit [21]: yes | listed as a hit [22]: yes | listed as a hit [23]: yes | listed as a hit (Histone deacetylase 1 [24]): yes

Histone-binding protein RBBP7, Q16576
listed as a hit [25]: yes

Transcriptional repressor p66-beta, Q8WXI9
listed as a hit [26]: yes

Guanine nucleotide-binding protein G(i) subunit alpha-2, P04899
listed as a hit [27]: yes

Heat shock 70 kDa protein 6, P17066
listed as a hit [28]: yes

Tubulin beta-4B chain, P68371
listed as a hit (Tubulin alpha-3E chain): yes

AP-2 complex subunit alpha-1, O95782
listed as a hit (AP-2 complex subunit mu): yes

Proteasome subunit alpha type-7, O14818
listed as a hit [29]: yes

Proteasome subunit beta type-1, P20618
listed as a hit [30]: yes

Proteasome subunit beta type-3, P49720
listed as a hit [31]: yes

Proteasome subunit alpha type-6, P60900
listed as a hit [31]: yes

Calnexin, P27824
listed as a hit [32]: yes
